In assay [1] the target is Lysosomal acid glucosylceramidase (Homo sapiens) (UniProt P04062). The assay is described as follows: Glucocerebrosidase-p2 (AID 348; in the data active = potency below about 10 µM; also: potency is read from the fitted curve at half-maximal effect). As to conditions: purified GBA, blue fluorogenic substrate, 40 min. The method, boiled down:
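Compounds titrated from 0.6 nM upwards against 0.2 nM enzyme in pH 5.9 citric acid/KH2PO4, taurocholate, tween-20; blue fluorogenic substrate 80 uM, 40 min room temperature, stopped and read Ex 365/Em 440 for AC50.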

A short description of assay [2]: AP1 Signaling Pathway (AID 357).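 Also: ME-180 reporter cells stimulated with EGF at its EC50 level; % is scaled to controls: 0 for no effect and ±100 for the full control effect.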 As to conditions: ME-180 AP-1-bla reporter, EGF-induced, beta-lactamase ratio, 5 h; at 7.69 µM (top of the series) unless noted. An outline of the steps:
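Beta-lactamase reporter under AP-1 response element, ME-180 background. Stimulus: EC50 EGF. Compound exposure 5 h, 37 °C. Detection: CCF4, 2.5 h RT, 460/530 nm. Values: AC50 from titration.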

Assay [3] deals with Cytochrome P450 1A2 (Homo sapiens) (UniProt P05177). The assay is described as follows: p450-cyp1a2 (AID 410; calls by dose curve; also: potency is read from the fitted curve at half-maximal effect;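 as to activity change, negative = inhibition: -100% = full effect of reference inhibitor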). As to conditions: recombinant CYP1A2, luciferin-ME demethylation, luminescence; series mostly up to 57 µM. The method, boiled down:
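Human CYP1A2 (20nM) demethylated Luciferin-ME at its Km (100uM) in 100mM KPO4. After 10 min compound preincubation, NADPH regeneration ran the reaction 60 min at room temperature. Luciferin was read by luminescence, normalized to 57 uM furafylline.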

The nature of assay [4]: NFAT Signaling Pathway (AID 444).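 Also: carbachol stimulus at about its EC50 of 1 µM final; % is scaled to controls: 0 for no effect and ±100 for the full control effect.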 As to conditions: Jurkat NFAT-bla M1, carbachol, beta-lactamase ratio, 5 h; at 7.69 µM (top of the series) unless noted. An outline of the steps: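 Jurkat cells carrying an NFAT-driven β-lactamase reporter and co-transfected muscarinic M1 receptor were treated with compound plus carbachol (1 uM final, an EC50 level) for 5 h at 37 °C. CCF4 loading followed for 1 h at RT; 460/530 nm ratio gave %activity.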

Assay [5] can be described thus: Stat Signaling Pathway (AID 446).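 Also: ME-180 cervical cancer cells given 40 pM IL-6 alongside compound; SIE-controlled beta-lactamase reporter measured as 460/530 nm FRET emission ratio; % is scaled to controls: 0 for no effect and ±100 for the full control effect.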 As to conditions: ME-180 SIE beta-lactamase reporter, IL-6 stimulated, 5 h; at 7.69 µM (top of the series) unless noted. The method, boiled down:
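ME-180 SIE-bla cells; overnight plating; cpd + IL-6 40 pM, 5 h, 37 C; LiveBLAzer 2.5 h RT; 460/530 nm emission ratio. Normalized to 300 pM IL-6 and 125 nM JAK inhibitor controls.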

Assay [6] has as its target Glucocorticoid receptor (Homo sapiens) (UniProt P04150). In words: GR-GFP Redistribution (AID 450;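 active = compounds whose dose series gives a full or clear partial fitted curve of increased nuclear translocation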; also: potency is read from the fitted curve at half-maximal effect). As to conditions: U2OS GR-GFP nuclear translocation, laser cytometry, 2 h.
For assay [7] the target is unchanged. In words: GR-EFC Redistribution (AID 451; calls by dose curve; also: potency is read from the fitted curve at half-maximal effect). As to conditions: CHO-K1 GR-EFC translocation, beta-gal luminescence, 2 h. The method, boiled down:
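CHO-K1 cells stably expressing nuclear-localized β-gal enzyme acceptor and GR fused C-terminally to the enzyme donor fragment; ligand-driven nuclear translocation restores β-gal by complementation. Compounds titrated up to 46 uM final, 2 h at 37 °C; luminescence read.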

Assay [8] addresses Mitogen-activated protein kinase 10 (Mus musculus) (UniProt Q61831). In words: JNK3 AlphaScreen Assay (AID 530).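 Also: kinase came from lysate of stimulated human HepG2 cells; % is scaled to controls: 0 for no effect and ±100 for the full control effect.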 As to conditions: JNK3 lysate, c-Jun phosphorylation; series mostly up to 57.1 µM. An outline of the steps: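 JNK3 came from HepG2 lysates pre-activated with IL-1beta and TNF-alpha and phosphorylated biotinylated GST-cJun (1-79) at 10 uM ATP, pH 7.6, room temperature. Compounds were titrated. AlphaScreen signal used anti-phospho-cJun (Ser73) antibody.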

Assay [9] concerns the target 3',5'-cyclic-AMP phosphodiesterase 4B (Homo sapiens) (UniProt Q07343). In words: qHTS Assay for Inhibitors of PDE-IV (AID 607; active = well fitted activation curve with a large enough effect in the main read-out, with a control signal flat, not every such curve was filed as active; also: % of control where 0% means no effect). As to conditions: HEK293 ACTOne CNG channel cells, membrane potential fluorescence; series mostly up to 22.9 µM. An outline of the steps: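 ACTOne HEK293 cells carry a modified cAMP-gated CNG channel and express endogenous PDE4; plated 1000 cells/well, compounds up to 22.9 uM final. Membrane-potential dye fluorescence (ex 535/em 590) was read; parental cells received 10 uM forskolin + 100 uM RO 20-1724.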

Assay [10] deals with Cytochrome P450 3A4 (Homo sapiens) (UniProt P08684). The assay is described as follows: qHTS Assay for Activators of Cytochrome P450 3A4 (AID 885; active = well fitted curve in the direction sought with a large enough effect; an effect the other way counts as inactive or inconclusive; also: nearly all actives have a fitted effect of over 65% in size). As to conditions: recombinant CYP3A4, Luciferin-PPXE luminescence, 60 min; series mostly up to 57.1 µM. The method, boiled down:
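20nM CYP3A4 + 25uM Luciferin-PPXE (=KM), 200mM KPO4; cpd 10 min RT; NADPH regen, 60 min RT; stop w/ detection buffer, 20 min; luminescence. Normalized to 57 uM ketoconazole.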
A general note: qHTS replaces the single test concentration by a dilution series.

A short description of assay [11]: qHTS Assay for Identification of Small Molecule Agonists for Hypoxia Response Element Signaling Pathway (AID 914; active = well fitted activation curve with a large enough effect in the signal ratio, with a control signal flat, not every such curve was filed as active; the % refers to the signal ratio; also: % of control where 0% means no effect). As to conditions: ME-180 (cervical carcinoma) HRE-bla reporter, beta-lactamase ratio, CoCl2, 17 h; activation: stronger effect = higher value. An outline of the steps: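 AC50 values come from titration-series %Activity, taken as the 460/530nm ratio of CCF4 fluorescence (excitation 405nm). CellSensor HRE-bla ME-180 cells were treated 17 hours at 37 C with compound plus an EC50 level of CoCl2.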

A short description of assay [12]: qHTS Assay for Lipid Storage Modulators (AID 1519; calls by dose curve). As to conditions: Drosophila S3 cells, BODIPY lipid droplet/cell ratio, laser cytometry, cells loaded with oleic acid; for activity change, negative = inhibition: at 57.5 µM (top of the series). The method, boiled down: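 Cells seeded at 5,000 per well were treated with compounds over a concentration series and loaded with oleic acid (400 uM, as added). Lipid droplet fluorescence (488 nm excitation, 500-530 nm channel) was read by laser-scanning cytometry and normalized to 20 uM Triacsin C.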

Assay [13] is described as follows: Primary qHTS for small molecule stabilizers of the endoplasmic reticulum resident proteome: Secreted ER Calcium Modulated Protein (SERCaMP) assay (AID 1508630; active = well fitted curve in the direction sought with a large enough effect; an effect the other way counts as inactive or inconclusive; also: % is scaled to controls: 0 for no effect and ±100 for the full control effect). As to conditions: SH-SY5Y GLuc-SERCaMP (Gaussia luciferase released on ER calcium loss) secretion, thapsigargin, luminescence; series mostly up to 38.4 µM. The method, boiled down: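 GLuc-SERCaMP-expressing SH-SY5Y cells, pretreated 16 h with compound, are challenged with thapsigargin to empty ER calcium stores; after 4 h, coelenterazine is added directly to the medium and luminescence is imaged.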

Assay [14] deals with Cytochrome P450 2D6 (Homo sapiens) (UniProt P10635). The assay is described as follows: qHTS Assay for Inhibitors and Substrates of Cytochrome P450 2D6 (AID 891; active = well fitted curve in the direction sought with a large enough effect; an effect the other way counts as inactive or inconclusive; also: potency is read from the fitted curve at half-maximal effect; nearly all actives have a fitted effect of over 60% in size). As to conditions: recombinant CYP2D6, luciferin-ME EGE luminescence; series mostly up to 57.1 µM. The method, boiled down: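 Human CYP2D6 (5 nM) with 30 uM Luciferin-ME EGE (at Km) in 100 mM KPO4, compound preincubated 10 min, then NADPH regeneration system for 60 min at room temperature. Luciferin read by luminescence; normalized to 1.43 uM quinidine.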
Cytochrome P450 2D6 (Homo sapiens), sequence (P10635 whole entry, looked up): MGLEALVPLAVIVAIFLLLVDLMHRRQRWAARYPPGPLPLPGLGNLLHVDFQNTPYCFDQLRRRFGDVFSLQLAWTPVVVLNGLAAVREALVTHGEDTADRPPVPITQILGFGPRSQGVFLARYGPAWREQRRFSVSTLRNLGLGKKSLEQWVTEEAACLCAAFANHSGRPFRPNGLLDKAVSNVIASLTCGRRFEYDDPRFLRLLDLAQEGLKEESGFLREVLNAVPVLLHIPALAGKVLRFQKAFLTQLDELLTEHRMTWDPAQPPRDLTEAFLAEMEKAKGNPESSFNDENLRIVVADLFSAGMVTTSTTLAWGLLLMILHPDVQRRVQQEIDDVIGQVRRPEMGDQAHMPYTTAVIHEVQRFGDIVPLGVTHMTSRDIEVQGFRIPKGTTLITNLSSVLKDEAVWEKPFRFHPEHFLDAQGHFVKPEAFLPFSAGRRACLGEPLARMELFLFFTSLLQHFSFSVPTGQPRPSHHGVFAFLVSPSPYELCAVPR

In assay [15] the target is Cytochrome P450 2C19 (Homo sapiens) (UniProt P33261). In words: qHTS Assay for Inhibitors and Substrates of Cytochrome P450 2C19 (AID 899; active = well fitted curve in the direction sought with a large enough effect; an effect the other way counts as inactive or inconclusive; also: potency is read from the fitted curve at half-maximal effect; nearly all actives have a fitted effect of over 60% in size). As to conditions: recombinant CYP2C19, luciferin-H EGE luminescence; series mostly up to 57.1 µM. The method, boiled down: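 NADPH-dependent conversion of Luciferin-H EGE (10uM, at KM) by 5nM enzyme in 50mM KPO4, 60 min at 37C following 10 min compound preincubation. Stopped with luciferin detection buffer; luminescence read after 20 min.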
Cytochrome P450 2C19 (Homo sapiens), sequence (P33261 whole entry, looked up): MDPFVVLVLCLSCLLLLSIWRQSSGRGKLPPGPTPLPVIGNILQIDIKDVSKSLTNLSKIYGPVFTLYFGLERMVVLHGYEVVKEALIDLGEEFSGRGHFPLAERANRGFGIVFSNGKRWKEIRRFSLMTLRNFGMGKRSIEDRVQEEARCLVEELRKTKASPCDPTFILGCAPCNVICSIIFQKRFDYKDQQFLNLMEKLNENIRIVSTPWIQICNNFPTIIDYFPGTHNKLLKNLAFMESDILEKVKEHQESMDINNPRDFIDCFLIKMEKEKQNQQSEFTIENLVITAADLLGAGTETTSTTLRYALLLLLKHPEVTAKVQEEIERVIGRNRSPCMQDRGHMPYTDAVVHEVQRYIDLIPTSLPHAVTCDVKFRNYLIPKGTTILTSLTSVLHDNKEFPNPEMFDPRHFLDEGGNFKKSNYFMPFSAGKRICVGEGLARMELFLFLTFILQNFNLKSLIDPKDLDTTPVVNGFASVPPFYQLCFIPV

A short description of assay [16]: Confirmation and Secondary Assay for Modulators of Hemoglobin Beta Chain Splicing at IVS2 654 locus (AID 910; active = well fitted curve in the direction sought with a large enough effect; an effect the other way counts as inactive or inconclusive;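 also: per-well total GFP intensity by laser scanning cytometry after 2-day treatment; % of control where 0% means no effect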). As to conditions: HeLa EGFP-654 splicing reporter, GFP fluorescence, 48 h; series mostly up to 38.3 µM. The method, boiled down: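 HeLa cells stably carrying EGFP interrupted by mutant beta-globin IVS2-654 intron (CMV-driven) were treated with compound for 2 days at 37C; corrected splicing was scored as total peak GFP intensity per well (488 nm excitation, 500-520 nm emission).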

A short description of assay [17]: Confirmation and Secondary Assay for Modulators of Hemoglobin Beta Chain Splicing at IVS2 705 locus (AID 930; active = well fitted curve in the direction sought with a large enough effect; an effect the other way counts as inactive or inconclusive;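 also: HeLa cells stably expressing the EGFP-705 splicing reporter; % of control where 0% means no effect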). As to conditions: HeLa EGFP-705 splicing reporter, GFP fluorescence, 48 h; series mostly up to 38.3 µM. An outline of the steps:
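Restored EGFP fluorescence after 2-day compound exposure reports splicing correction in IVS2-705 EGFP reporter HeLa cells; positive control was 500 nM splice-blocking PNA oligo. Signal measured as well total peak GFP intensity (488 nm excitation).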

For assay [18], the target named is Ubiquitin carboxyl-terminal hydrolase 1 (Homo sapiens) (UniProt O94782). In words: Inhibitors of USP1/UAF1: Pilot qHTS (AID 504865; active = well fitted curve in the direction sought with a large enough effect; an effect the other way counts as inactive or inconclusive;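 also: rhodamine fluorescence freed from ubiquitin-rhodamine substrate followed over time; top concentration of the series differs between compounds; % is scaled to controls: 0 for no effect and ±100 for the full control effect; nearly all actives have a fitted effect of over 35% in size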). As to conditions: purified USP1/UAF1, Ub-rhodamine cleavage fluorescence; series mostly up to 54.9 µM. An outline of the steps: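 Kinetic fluorescence assay: 1nM USP1/UAF1, 15 min compound preincubation, then 150nM Ub-Rho; 480/540 nm.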
Ubiquitin carboxyl-terminal hydrolase 1 (Homo sapiens), sequence (O94782 whole entry, looked up): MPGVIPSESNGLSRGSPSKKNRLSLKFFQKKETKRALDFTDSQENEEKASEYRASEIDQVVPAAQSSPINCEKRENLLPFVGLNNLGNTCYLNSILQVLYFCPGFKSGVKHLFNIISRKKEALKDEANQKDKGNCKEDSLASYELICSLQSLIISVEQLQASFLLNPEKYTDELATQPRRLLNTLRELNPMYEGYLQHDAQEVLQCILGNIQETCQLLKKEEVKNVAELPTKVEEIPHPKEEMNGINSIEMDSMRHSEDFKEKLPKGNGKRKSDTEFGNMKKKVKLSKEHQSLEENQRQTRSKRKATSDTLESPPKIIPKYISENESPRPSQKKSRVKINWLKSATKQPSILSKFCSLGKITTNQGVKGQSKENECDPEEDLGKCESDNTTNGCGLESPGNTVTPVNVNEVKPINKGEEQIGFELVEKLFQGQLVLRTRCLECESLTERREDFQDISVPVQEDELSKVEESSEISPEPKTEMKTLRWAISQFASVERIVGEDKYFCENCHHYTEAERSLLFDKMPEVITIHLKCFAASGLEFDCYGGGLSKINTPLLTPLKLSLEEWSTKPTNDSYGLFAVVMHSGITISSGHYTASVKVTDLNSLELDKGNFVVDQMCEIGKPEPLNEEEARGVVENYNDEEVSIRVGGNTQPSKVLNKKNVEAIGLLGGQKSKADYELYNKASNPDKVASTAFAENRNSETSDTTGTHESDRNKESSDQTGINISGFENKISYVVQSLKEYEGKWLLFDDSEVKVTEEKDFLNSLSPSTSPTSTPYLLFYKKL

The mark [19] stands for this setting: measured here: cell count channel max response.
[20] abbreviates: measured here: lipid channel max response.

Inconclusive results are not listed. The source made the active and inactive calls. Unless noted, calls follow the shape of the dose curve; as a rule, active = well fitted curve in either direction with a large enough effect (not every such curve was filed as active); inconclusive = small, poorly fitted or top-dose-only effect, or another doubt; inactive = flat fitted curve, though single readings scatter.

Cytochrome P450 3A4 (Homo sapiens), sequence (P08684 whole entry, looked up): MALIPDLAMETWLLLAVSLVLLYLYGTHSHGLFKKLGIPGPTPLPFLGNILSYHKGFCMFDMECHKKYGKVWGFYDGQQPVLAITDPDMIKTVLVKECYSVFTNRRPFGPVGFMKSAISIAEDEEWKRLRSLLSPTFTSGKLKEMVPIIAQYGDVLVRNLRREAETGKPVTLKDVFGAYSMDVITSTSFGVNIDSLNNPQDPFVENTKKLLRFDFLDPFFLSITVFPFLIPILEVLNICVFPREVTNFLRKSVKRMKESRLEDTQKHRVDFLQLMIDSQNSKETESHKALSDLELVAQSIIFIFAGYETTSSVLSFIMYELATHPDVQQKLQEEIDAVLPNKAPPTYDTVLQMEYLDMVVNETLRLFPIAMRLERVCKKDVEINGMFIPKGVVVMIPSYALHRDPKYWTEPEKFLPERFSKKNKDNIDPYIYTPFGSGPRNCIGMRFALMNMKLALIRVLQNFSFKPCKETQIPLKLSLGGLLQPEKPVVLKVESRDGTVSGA
Lysosomal acid glucosylceramidase (Homo sapiens), sequence (P04062 whole entry, looked up): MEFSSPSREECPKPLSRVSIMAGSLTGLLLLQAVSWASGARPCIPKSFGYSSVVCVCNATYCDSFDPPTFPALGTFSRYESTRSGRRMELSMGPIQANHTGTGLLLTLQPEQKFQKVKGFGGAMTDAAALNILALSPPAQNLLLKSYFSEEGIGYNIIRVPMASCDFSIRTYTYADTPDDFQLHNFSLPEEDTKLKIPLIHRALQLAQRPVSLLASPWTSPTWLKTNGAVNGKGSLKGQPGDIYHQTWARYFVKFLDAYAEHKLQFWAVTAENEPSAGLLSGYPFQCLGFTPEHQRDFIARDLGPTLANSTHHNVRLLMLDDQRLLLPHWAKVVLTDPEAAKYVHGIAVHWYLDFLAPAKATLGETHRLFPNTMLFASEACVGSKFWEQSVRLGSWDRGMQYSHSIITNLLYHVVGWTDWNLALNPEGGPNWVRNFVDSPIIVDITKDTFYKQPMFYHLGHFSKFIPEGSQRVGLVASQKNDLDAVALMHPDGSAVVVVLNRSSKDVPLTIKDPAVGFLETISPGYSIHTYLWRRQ
3',5'-cyclic-AMP phosphodiesterase 4B (Homo sapiens), sequence (Q07343 whole entry, looked up): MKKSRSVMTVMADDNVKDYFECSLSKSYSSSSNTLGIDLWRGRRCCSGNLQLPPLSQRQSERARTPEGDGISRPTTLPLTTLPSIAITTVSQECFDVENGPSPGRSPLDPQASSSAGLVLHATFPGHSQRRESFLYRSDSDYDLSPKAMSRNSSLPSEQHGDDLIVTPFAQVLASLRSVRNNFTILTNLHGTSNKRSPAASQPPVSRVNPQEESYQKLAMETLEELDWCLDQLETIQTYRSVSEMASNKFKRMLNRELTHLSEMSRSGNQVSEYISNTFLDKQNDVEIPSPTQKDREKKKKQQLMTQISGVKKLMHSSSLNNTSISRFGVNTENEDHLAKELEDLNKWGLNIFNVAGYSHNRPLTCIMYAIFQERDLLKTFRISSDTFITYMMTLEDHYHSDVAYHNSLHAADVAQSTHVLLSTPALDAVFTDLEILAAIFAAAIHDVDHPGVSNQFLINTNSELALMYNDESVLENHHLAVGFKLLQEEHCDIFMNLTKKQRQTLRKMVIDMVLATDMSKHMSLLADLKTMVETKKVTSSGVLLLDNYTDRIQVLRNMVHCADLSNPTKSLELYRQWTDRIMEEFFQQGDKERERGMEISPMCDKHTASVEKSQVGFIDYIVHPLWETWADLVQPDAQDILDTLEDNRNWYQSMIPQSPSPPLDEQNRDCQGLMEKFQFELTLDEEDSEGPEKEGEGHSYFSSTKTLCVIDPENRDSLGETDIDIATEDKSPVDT
Glucocorticoid receptor (Homo sapiens), sequence (P04150 whole entry, looked up): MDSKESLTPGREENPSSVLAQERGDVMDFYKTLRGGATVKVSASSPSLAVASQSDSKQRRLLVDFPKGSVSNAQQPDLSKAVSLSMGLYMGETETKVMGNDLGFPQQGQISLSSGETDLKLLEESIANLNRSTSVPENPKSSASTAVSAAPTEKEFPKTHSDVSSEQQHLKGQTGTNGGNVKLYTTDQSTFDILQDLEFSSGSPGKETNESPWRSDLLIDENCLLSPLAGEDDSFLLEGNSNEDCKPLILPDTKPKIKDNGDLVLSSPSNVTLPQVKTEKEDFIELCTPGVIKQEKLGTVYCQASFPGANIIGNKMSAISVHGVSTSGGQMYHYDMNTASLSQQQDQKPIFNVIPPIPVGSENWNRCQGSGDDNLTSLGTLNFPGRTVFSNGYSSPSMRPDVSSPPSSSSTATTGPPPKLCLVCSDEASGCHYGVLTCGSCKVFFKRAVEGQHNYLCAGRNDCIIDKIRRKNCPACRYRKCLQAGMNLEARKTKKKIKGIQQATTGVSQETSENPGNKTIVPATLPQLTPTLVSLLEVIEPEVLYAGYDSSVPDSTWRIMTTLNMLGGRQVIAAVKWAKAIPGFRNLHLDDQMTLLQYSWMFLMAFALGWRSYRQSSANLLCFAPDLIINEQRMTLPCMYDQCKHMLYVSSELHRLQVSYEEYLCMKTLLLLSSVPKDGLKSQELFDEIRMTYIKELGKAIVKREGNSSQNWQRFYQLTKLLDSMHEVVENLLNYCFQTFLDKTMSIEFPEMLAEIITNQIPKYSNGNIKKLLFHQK
Cytochrome P450 1A2 (Homo sapiens), sequence (P05177 whole entry, looked up): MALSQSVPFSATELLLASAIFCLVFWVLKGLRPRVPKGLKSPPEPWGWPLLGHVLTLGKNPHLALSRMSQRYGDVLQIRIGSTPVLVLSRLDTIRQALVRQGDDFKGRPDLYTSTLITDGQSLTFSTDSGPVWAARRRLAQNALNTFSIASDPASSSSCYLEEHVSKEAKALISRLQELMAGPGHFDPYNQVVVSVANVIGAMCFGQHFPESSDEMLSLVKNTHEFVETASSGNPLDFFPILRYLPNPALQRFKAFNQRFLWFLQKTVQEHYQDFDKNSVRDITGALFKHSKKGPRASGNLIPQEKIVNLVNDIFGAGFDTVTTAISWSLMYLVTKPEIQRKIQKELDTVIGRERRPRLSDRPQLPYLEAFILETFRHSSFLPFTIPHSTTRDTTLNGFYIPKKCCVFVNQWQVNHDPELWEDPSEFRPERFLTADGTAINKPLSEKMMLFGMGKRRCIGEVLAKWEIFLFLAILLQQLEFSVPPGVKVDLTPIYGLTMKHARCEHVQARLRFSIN

Take `COc1ncc2nc(-c3cccc(C#N)c3)c(=O)n(CCC#N)c2n1`: the Potency in assay [1] is > 11.4 µM (inactive); in [3], 20 µM (active); in assay [6], > 9.22 µM (inactive); in [7] it was > 46 µM (inactive). For the same compound, the activity change, negative = inhibition in assay [2] was -2.26% (inactive); in assay [4], -6.7% (inactive); in [12], 3.8% (inactive). Also, the activity, negative = inhibition in [5] is -3.36% (inactive). Further, the compound was classed as inactive in assay [8]. Also, the Potency entry in assay [9], in assay [10] and in [13] was “inactive” in each case. Also, the activation in [11] is -3.76% (inactive). In addition, the max response in assay [12] (setting [19]) stood at 14.2%; in assay [12] (setting [20]), 20.3%.

On to `O=c1c(-c2ccccc2)nc2cnc(Oc3ccccc3)nc2n1Cc1cccs1`, for which the Potency in assay [1] was > 11.4 µM (inactive); in assay [3] it was 2.51 µM (active); in assay [6], > 9.22 µM (inactive); in [7] it was > 46 µM (inactive). In addition, the activity change, negative = inhibition is -0.0665% (inactive) in assay [2], -0.0107% (inactive) in assay [4] and -10.3% (inactive) in assay [12]. For the same compound, the activity, negative = inhibition in assay [5] is 3.84% (inactive). For the same compound, the result in [8] was inactive. Besides, the Potency entry in assay [9] and in assay [13] was “inactive” throughout. Also, the max response worked out at 21.8% in assay [12] (setting [19]) and 12.8% in assay [12] (setting [20]).

As for `COc1cccc(-c2nccc(-n3ccnc3)n2)c1`, the Potency is > 11.4 µM (inactive) in [1]; 0.0316 µM (active) in assay [3]; > 46 µM (inactive) in assay [6]; > 46 µM (inactive) in assay [7]; 7.94 µM (active) in assay [14]; 2.51 µM (active) in assay [15]. Moreover, the activity change, negative = inhibition is 9.38% (inactive) in assay [2], 14% (inactive) in assay [4] and 4.69% (inactive) in assay [12]. For the same compound, in assay [5], the activity, negative = inhibition is -0.599% (inactive). For the same compound, the compound was called inactive in assay [8], in assay [16] and in assay [17]. In addition, the Potency entry in [9], in [10] and in assay [13] was “inactive” in each case. Besides, the figures for the max response in assay [12] (setting [19]) and in assay [12] (setting [20]) were 4.96% and 13.1%, respectively.

For `O=C(O)C1CCN(c2ncnc3ccc(-c4ccccc4C(F)(F)F)cc23)CC1`, the figures for the Potency in assay [1], in assay [6] and in assay [7] were > 11.4 µM (inactive), > 46 µM (inactive) and > 46 µM (inactive), respectively. The activity change, negative = inhibition was -20.1% (inactive) in assay [2], 6.97% (inactive) in assay [4] and 4.82% (inactive) in assay [12]. The Potency entry in [3], in assay [10], in assay [18] and in [13] was “inactive” each time. Moreover, the activity, negative = inhibition in assay [5] is -9.2% (inactive). Besides, the outcome in [8], in assay [16] and in assay [17] was inactive. Also, the values for the max response in assay [12] (setting [19]) and in [12] (setting [20]) were 14.4% and 20.7%, respectively.

In the case of `COCCNc1cc(-c2c(C)noc2C)ncn1`, the Potency in assay [1] was > 11.4 µM (inactive); in assay [3], 10 µM (active); in [6], > 46 µM (inactive). In addition, the figures for the activity change, negative = inhibition in assay [2], in assay [4] and in [12] were -3.45% (inactive), 3.73% (inactive) and 8.14% (inactive), respectively. The activity, negative = inhibition in [5] is 0.472% (inactive). The call in assay [8] was inactive. The results for the max response in assay [12] (setting [19]) and in assay [12] (setting [20]) were 13% and 22.2%, respectively. Also, the Potency result in assay [18] and in assay [13] was “inactive” each time.

Consider `COC(=O)N1CCC2(CCN(C(=O)NC(C)C)CC2)CC1`, for which the results for the Potency in assay [1], in [3] and in assay [7] were > 11.4 µM (inactive), 20 µM (active) and > 46 µM (inactive), respectively. Also, the figures for the activity change, negative = inhibition in assay [2], in assay [4] and in [12] were -1.37% (inactive), -29.8% (inactive) and 2.86% (inactive), respectively. Also, in assay [5], the activity, negative = inhibition was -1.69% (inactive). Moreover, the result in assay [8] was inactive. For the same compound, the Potency result in assay [9] and in [13] was “inactive” each time. The max response came out at 7.58% in assay [12] (setting [19]) and 13.7% in [12] (setting [20]).

For the origin of these results see PubChem BioAssay (NCATS).
